Test results reported in PubChem BioAssay (Tox21).
Values joined by “and” are separate entries in the source; they are usually repeats but may differ in a detail not shown here. Equal entries are not always repeated. Records with an inconclusive call do not appear. Unmarked numbers belong to inactive results. Active and inactive are the calls of the source. The call rests on the fitted dose curve; in most records, active means well fitted inhibition curve with a large enough effect in the repeat runs; inconclusive means weak or mixed curves; inactive means flat fitted curve, though single readings scatter. Starred links: 1 amine or outer side, 2 acyl side, 3 side chain; linkers in the order of their positions; H or OH if unused. Positions of bridges follow the written chain, without caps; N, C: chain ends. Non-standard residues stand in square brackets, D forms with d. Residues, ends and D or L forms follow the SMILES beside them. Chains are numbered I, II in the order given. Actinocin(9to1) = Cc1c2oc3c(C)ccc(C(=O)[*:1])c3nc-2c(C(=O)[*:2])c(N)c1=O; NMeV = CN[C@H](C(=O)O)C(C)C; Sar = CNCC(=O)O
On the % scale 0 is the no-effect control and ±100 the full control effect; potency means the concentration at half of the fitted maximal effect.

Each compound was assayed against Voltage-gated inwardly rectifying potassium channel KCNH2 (Homo sapiens) (UniProt Q12809) (assay: Human Ether-a-go-go-Related Gene (hERG) channel small molecule antagonists: fluorescence cell-based qHTS assay (AID 1671200; further: nearly all actives have a fitted effect of over 50% in size)). Conditions: hERG-U2OS cells, FluxOR thallium flux fluorescence; series mostly up to 76.8 µM; activity change, negative = inhibition: at the top concentration.
Chain of Voltage-gated inwardly rectifying potassium channel KCNH2 (Homo sapiens) (Q12809 whole entry, looked up): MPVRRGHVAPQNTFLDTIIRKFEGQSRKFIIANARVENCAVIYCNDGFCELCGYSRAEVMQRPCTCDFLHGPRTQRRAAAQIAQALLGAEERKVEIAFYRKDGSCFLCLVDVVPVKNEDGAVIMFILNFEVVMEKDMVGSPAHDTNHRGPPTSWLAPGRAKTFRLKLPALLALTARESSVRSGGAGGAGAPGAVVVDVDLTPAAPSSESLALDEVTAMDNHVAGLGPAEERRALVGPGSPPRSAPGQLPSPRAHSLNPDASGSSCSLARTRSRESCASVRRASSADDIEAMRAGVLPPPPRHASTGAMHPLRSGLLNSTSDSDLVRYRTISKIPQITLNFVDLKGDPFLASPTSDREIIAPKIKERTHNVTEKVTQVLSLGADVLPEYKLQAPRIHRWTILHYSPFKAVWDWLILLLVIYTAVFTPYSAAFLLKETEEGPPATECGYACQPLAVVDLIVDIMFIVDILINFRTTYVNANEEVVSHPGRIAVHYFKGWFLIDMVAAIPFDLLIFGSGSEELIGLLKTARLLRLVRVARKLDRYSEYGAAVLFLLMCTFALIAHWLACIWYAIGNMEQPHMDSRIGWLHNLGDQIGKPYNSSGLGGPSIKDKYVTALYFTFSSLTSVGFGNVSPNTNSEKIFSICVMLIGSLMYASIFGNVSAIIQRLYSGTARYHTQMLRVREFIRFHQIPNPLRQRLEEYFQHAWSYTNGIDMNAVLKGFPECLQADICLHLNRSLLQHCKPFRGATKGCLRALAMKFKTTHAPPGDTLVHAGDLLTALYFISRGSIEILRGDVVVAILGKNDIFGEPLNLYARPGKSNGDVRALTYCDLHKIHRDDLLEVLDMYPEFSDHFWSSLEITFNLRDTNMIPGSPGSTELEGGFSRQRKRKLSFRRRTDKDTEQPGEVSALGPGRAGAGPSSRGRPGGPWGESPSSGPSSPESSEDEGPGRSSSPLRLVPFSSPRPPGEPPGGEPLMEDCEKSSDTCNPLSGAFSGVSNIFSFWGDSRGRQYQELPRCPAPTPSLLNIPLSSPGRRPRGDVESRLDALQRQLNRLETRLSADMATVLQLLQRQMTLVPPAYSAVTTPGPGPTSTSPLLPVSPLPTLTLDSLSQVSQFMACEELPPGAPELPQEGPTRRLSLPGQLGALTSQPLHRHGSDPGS
Method in brief: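 Measured: Tl+ flux via fluorescence (480/540 nm) in hERG-expressing U2OS cells after 1 h dye loading at room temperature.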
For `CC(COc1ccccc1)N(CCCl)Cc1ccccc1` (configuration not stated), the Potency was 19.7 µM (active) and 24.5 µM (active).
`C#CC(C)(CC)OC(=O)c1ccccc1C(=O)O` (configuration not stated) was tested, and the “activity change, negative = inhibition” value was 1.07% [at 35.3 µM].
`[Cl][In]([Cl])[Cl]` was tested, and the Potency was “inactive”.
With `Oc1ccc(Cl)cc1Cc1cc(Cl)ccc1O` the “activity change, negative = inhibition” value was -15.5% [at 35.3 µM].
With `CCOC(=O)C(C)C(C)=O` (configuration not stated) the “activity change, negative = inhibition” value was 1.33%.
For `CC(C)C(=O)c1c(C(C)C)nn2ccccc12`, the “activity change, negative = inhibition” value was -1.83% [at 35.3 µM].
In the case of `C=C(C)C1CC=C(C)C(OC(C)=O)C1` (configuration not stated), the Potency is reported as “inactive”.
In the case of `CO[Si](OC)(OC)c1ccccc1`, the “activity change, negative = inhibition” value is reported as 0.96%.
`CCN(CC)c1ccc2c(C)cc(=O)oc2c1` was tested, and the Potency was “inactive”.
In the case of `O=C(Oc1ccccc1)c1ccccc1O`, the Potency is reported as “inactive”.
`O=C(O)CCc1ccccc1` was tested, and the “activity change, negative = inhibition” value was -11%.
For `O=Nc1ccc(Nc2ccccc2)cc1`, the “activity change, negative = inhibition” value was -4.48%.
In the case of `NNCCc1ccccc1`, the “activity change, negative = inhibition” value is reported as 0.312% [at 35.3 µM].
For `Cc1cccc(O)c1C`, the Potency was “inactive”.
With `C=CC(=O)OCCCCCCOC(=O)C=C` the Potency was “inactive”.
With `Cc1cc(C(C)(C)C)c(O)c(C(C)(C)C)c1` the “activity change, negative = inhibition” value was -28.9% [at 35.3 µM].
In the case of `O=S(=O)(O)c1ccc2nc(-c3ccccc3)[nH]c2c1`, the Potency is reported as “inactive”.
With `COC(=O)/C=C/c1ccccc1` the Potency was “inactive”.
In the case of `CCC[C@H](N[C@@H](C)C(=O)N1[C@H](C(=O)O)C[C@@H]2CCCC[C@@H]21)C(=O)OCC`, the Potency is reported as “inactive”.
In the case of `COc1nc(C)nc(Cl)c1NC1=NCCN1`, the “activity change, negative = inhibition” value is reported as -0.0793% [at 35.3 µM].
With `C=C(C)C(=O)O` the Potency was “inactive”.
`CC(C)(O)CCC(C)(C)O` was tested, and the “activity change, negative = inhibition” value was -1.25%.
`Cc1c2oc3c(C)ccc(C(=O)N[C@@H]4C(=O)N[C@H](C(C)C)C(=O)N5CCC[C@H]5C(=O)N(C)CC(=O)N(C)[C@@H](C(C)C)C(=O)O[C@@H]4C)c3nc-2c(C(=O)N[C@@H]2C(=O)N[C@H](C(C)C)C(=O)N3CCC[C@H]3C(=O)N(C)CC(=O)N(C)[C@@H](C(C)C)C(=O)O[C@@H]2C)c(N)c1=O` (I: T[dV]P[Sar][NMeV] / II: T[dV]P[Sar][NMeV]; ester I:1-I:C, II:1-II:C; linker I:N-II:N via Actinocin(9to1)) was tested, and the Potency was “inactive”.
In the case of `Cc1cc(Cc2cc(C)cc(C(C)(C)C)c2O)c(O)c(C(C)(C)C)c1`, the Potency is reported as 39.1 µM (active).
With `CC1=CC(=O)c2ccccc2C1=O` the Potency was 3.89 µM (active) and 7.56 µM (active).
With `CC(C)CCCCCCc1ccc(O)cc1` the Potency was 39.6 µM (active).
`C1COC(NC(C2CC2)C2CC2)=N1` was tested, and the “activity change, negative = inhibition” value was 3.01% [at 35.3 µM].
For `CCCCOCCOC(=O)c1ccccc1C(=O)OCCOCCCC`, the “activity change, negative = inhibition” value was -17.5%.
With `CC(=O)Nc1ccc(C(=O)CCl)cc1` the “activity change, negative = inhibition” value was 8.7%.
For `NC(N)=NC(=O)Cc1c(Cl)cccc1Cl`, the “activity change, negative = inhibition” value was -1.56% [at 35.3 µM].
With `CCC(=O)/C=C/C1C(C)=CCCC1(C)C` (configuration not stated) the Potency was “inactive”.
In the case of `BrC1CCC(Br)C(Br)CCC(Br)C(Br)CCC1Br` (configuration not stated), the Potency is reported as 15.4 µM (active).
